The campaign covered roughly 330,000 compounds. About 7,700 (2.3%) were called active. Inconclusive results (about 26%) are left out. Shown is part of a subset that was picked to be rich in actives. Values without a mark were called inactive. Calls follow the shape of the dose curve; as a rule, active = well fitted inhibition curve with a large enough effect; inconclusive = small, poorly fitted or top-dose-only effect, or effect the other way; inactive = flat fitted curve, though single readings scatter.
% is scaled to controls: 0 for no effect and ±100 for the full control effect; potency is read from the fitted curve at half-maximal effect.

This assay can be described thus: qHTS screen for small molecules that inhibit ELG1-dependent DNA repair in human embryonic kidney (HEK293T) cells expressing luciferase-tagged ELG1. Also: nearly all actives have a fitted effect of over 55% in size. The following applies: HEK293T ELG1-luciferase reporter, luminescence, 16 h, DNA damage induced by 5-fluorouridine; series mostly up to 46.1 µM; activity change, negative = inhibition: at the top concentration. The method, boiled down: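 Quantitative HTS, concentration-response format. 2,000 cells/well co-treated with 5-fluorouridine and compound, 16 hr in 5% CO2 at 37 °C; ONE-Glo luminescence read after 30 min.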
In general terms: Quantitative high-throughput screening tests each substance at several concentrations.
For the molecule `CC1(C)Oc2ccc3ccc(=O)oc3c2/C(=N/O)C1=O`, the “activity change, negative = inhibition” value was 1.95%.

With `Cc1ccc(NC(=O)CN(C)C(=O)c2ccc(Cl)c(S(=O)(=O)NCc3ccco3)c2)cc1`, the “activity change, negative = inhibition” value was -3.5%. In the case of `O=C1OC[C@@H]2CCCN2C(=O)[C@H](CC(=O)N(CCO)Cc2ccccc2)C/C=C\CC[C@@H]1Cc1ccc(F)cc1`, the “activity change, negative = inhibition” value is 7.5%.

`COC(=O)CSC1=C(C#N)C(c2ccccc2OC)C(C(=O)OC)C(=O)N1` (configuration not stated): the “activity change, negative = inhibition” value is 2.99%. With `Cc1ccc(C(=O)OCC(=O)Nc2ccc(Cl)cn2)cc1S(=O)(=O)N1CCOCC1`, the “activity change, negative = inhibition” value was 11.3%. With `CC(=O)N1CCCc2cc(S(=O)(=O)CCC(=O)N3CCN(c4ccccc4)CC3)ccc21`, the “activity change, negative = inhibition” value is -11.5%. Regarding `O=C(NCCCO)c1cc2c([nH]c3ccccc32)c(-c2ccc(F)cc2)n1`, the Potency is 18.3 µM (active).

On to `NS(=O)(=O)c1cccc(NC(=O)CSc2nc3ccccc3n2-c2ccccc2)c1`, for which the Potency is 9.2 µM (active). Take `COc1ccccc1CNC(=O)C1CCN(c2nc3ccccc3o2)CC1`: the “activity change, negative = inhibition” value is -24.9%. For `COc1ccc(OCCC(=O)c2ccc(OC)cc2)cc1`, the “activity change, negative = inhibition” value was 4.01%.

With `CCN(C(=O)CSc1nc2ccccc2n1CC)C1CCS(=O)(=O)C1` (configuration not stated), the “activity change, negative = inhibition” value is 5.4%. Still for that read-out and setting: to `O=C(CCc1nc(-c2ccccc2)no1)Nc1cccc(C(=O)NC2CC2)c1` belongs -26.2%.

`COc1ccc(OC)c(C(=O)c2ccc(Cl)cc2)c1`: the “activity change, negative = inhibition” value was 0%.

Consider `COc1cccc(CN(C)CC(O)COC(c2ccccc2)c2ccccc2C)c1` (configuration not stated), for which the “activity change, negative = inhibition” value is -14%.

`COc1ccc(-c2cc(C(=O)NCc3ccco3)no2)cc1OC`: the “activity change, negative = inhibition” value was 23.6%. As to `CCn1c2ccccc2c2cc(NC(=O)COC(=O)c3cc(S(=O)(=O)N4CCCCC4)ccc3Cl)ccc21`, the “activity change, negative = inhibition” value is 18.2%. As to `COc1cc(/C=C/C(=O)N2c3ccccc3Sc3ccc(C(F)(F)F)cc32)cc(OC)c1OC`, the Potency was 9.2 µM (active). For the molecule `Cn1c(SCC(=O)Nc2nccs2)nnc1-c1cccnc1`, the “activity change, negative = inhibition” value was 0.876%.

With `Cc1cc(C)c(NC(=O)CS(=O)CC(=O)Nc2cccnc2)c(C)c1` (configuration not stated), the “activity change, negative = inhibition” value was -1.59%. Same read-out and setting: then `COc1ccccc1NC(=O)C1=C(C)NC2=C(C(=O)CCC2)C1c1ccc(C)o1` (configuration not stated), with -9.66%; and `COc1ccc(NC(=O)COC(=O)c2n[nH]c3ccccc23)c(OC)c1`, with -16.4%; and `Cc1ccc(C2C3=C(Nc4[nH]n(-c5ccccc5)c(=O)c42)c2ccccc2C3=O)cc1` (configuration not stated), with -3.68%.

`COc1ccccc1C(CNC(=O)c1ccc(C)c(S(=O)(=O)N2CCCCC2)c1)N(C)C` (configuration not stated): the “activity change, negative = inhibition” value was 7.46%. Consider `Cc1nc(N2CCN(c3ccccn3)CC2)c2c(C)c(C(=O)Nc3ccc(F)c(Cl)c3)sc2n1`, for which the Potency was 3.26 µM (active). As to `C[C@H]1COC(=O)[C@H](CC(=O)OC(C)(C)C)C/C=C\C[C@@H](CC(=O)N[C@H](CO)Cc2ccccc2)C(=O)N1`, the “activity change, negative = inhibition” value is -6.43%. `Nc1nc(-c2sc3nc4c(cc3c2N)CCCC4)nc(N2CCOCC2)n1`: the Potency was 6.51 µM (active).

In the case of `COc1ccccc1C(=O)NCCC(=O)NCC(c1ccco1)N1CCCCC1` (configuration not stated), the “activity change, negative = inhibition” value was 10.2%.

The record behind these values is PubChem BioAssay AID504467 (National Center for Advancing Translational Sciences (NCATS), 2011).
